From PubChem BioAssay AID493199 (National Center for Advancing Translational Sciences (NCATS), 2011)
This is one part of the list. Records with an inconclusive call do not appear. Activity calls are given as the source filed them. The call rests on the fitted dose curve; in most records, active means well fitted inhibition curve with a large enough effect; inconclusive means small, poorly fitted or top-dose-only effect, or effect the other way; inactive means no such curve, though single readings can be large or run the other way.

Molecular target: Muscleblind-like protein 1 (Homo sapiens) (UniProt Q9NR56)
Sequence (Q9NR56 whole entry, looked up): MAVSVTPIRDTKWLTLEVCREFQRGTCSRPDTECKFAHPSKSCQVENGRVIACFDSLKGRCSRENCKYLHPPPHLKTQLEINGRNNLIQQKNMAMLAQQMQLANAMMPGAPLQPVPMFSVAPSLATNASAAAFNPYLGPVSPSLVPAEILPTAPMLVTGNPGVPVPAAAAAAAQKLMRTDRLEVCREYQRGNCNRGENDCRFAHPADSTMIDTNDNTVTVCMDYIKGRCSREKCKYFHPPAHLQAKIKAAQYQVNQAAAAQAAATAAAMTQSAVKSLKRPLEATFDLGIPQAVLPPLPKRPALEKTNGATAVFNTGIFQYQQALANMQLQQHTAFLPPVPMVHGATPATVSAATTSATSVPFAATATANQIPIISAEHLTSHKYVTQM
Assay: qHTS Assay for Inhibitors of MBNL1-poly(CUG) RNA binding: Initial hit validation from the primary screen
Settings: TR-FRET MBNL1-His / biotin-(CUG)12 binding, 60 min
Excerpt: NIH Chemical Genomics Center [NCGC] NIH Molecular Libraries Probe Production Centers Network [MLPCN] MLPCN Grant: R03 MH087421-01 Assay Submitter (PI): Charles Thornton NCGC Assay Overview: Expanded CTG repeats in the 3' untranslated region of the DM protein kinase (DMPK) gene causes type I myotonic dystrophy (DM1). DM1 is a multi-systemic disease with a prevalence of 1/7000. Clinical features include myotonia, progressive muscle weakness and wasting, cardiac arrhythmia, insulin resistance, hypersomnolence, cataracts, and other symptoms. The pathogenic effect of expanded CTG repeats stems from deleterious effects of the mutant transcript. CUGexp mRNA accumulates in nuclear foci and sequesters proteins of the muscleblind family, of which MBNL1 is the most common family member in skeletal muscles. The binding interaction between MBNL1 and CUGexp tracts leads to deregulation of alternative splicing and is therefore a key molecular step in the pathogenesis of DM1. To target this binding interaction, we optimized a protein-RNA binding assay in 1536-well format for identification of small molecule inhibitors of biotinylated (CUG)12 and his-tagged MBNL1 binding. Protein-RNA complex of MBNL1-His and Biotin-(CUG)12 captures the detection reagents terbium-labeled anti-His antibody and streptavidin conjugated XL665. This brings the terbium label within close proximity to XL665 to allow time-resolved fluorescence resonance energy transfer (TR-FRET). Inhibitors of MBNL1-(CUG)12 binding will disrupt TR-FRET. This deposition presents the initial confirmation of hits from the primary screen in the same assay.
NCGC Assay Protocol Summary: This is a TR-FRET binding assay with MBNL1-His and Biotin-(CUG)12 RNA. The assay uses a ratiometric measurement. […] (3) Add 1 ul of terbium labeled anti-His antibody (0.055 ng/ul final concentration) (4) Add 1 ul of streptavidin-XL665 (5 nM final concentration) (5) Incubate 60 min at room temperature (6) Detect the assay plate in a EnVision plate reader (PerkinElmer) with Ex=340 nm, Em1=665 nm and Em2=545 nm. […]

Potency, active:
COc1ccc(Cc2n[nH]c(=S)n2NC(=O)Nc2ccc(C)cc2)cc1 20.6 µM, COc1cccc(NC(=O)Cn2cnc3sc(C)c(S(=O)(=O)N4CCN(C)CC4)c3c2=O)c1 16.3 µM, CCOC(=O)c1c(C)[nH]c2c1-c1ccccc1C(=O)C2=O 3.26 µM
